Screening results from PubChem.
Sampled rows, rich in hits. Any-hit rate of the full collection: about 1.2%.
GALR2 blocker: GALR2 (human) receptor antagonism; O43603; GALR2-expressing cells, antagonist mode; inhibition, % at 4 µM; 140,000 tested, 0.39% active; AID 828; in the data active means inhibition above about 27%;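 further: cells stimulated with galanin 1-16 at roughly its EC80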
S1P2 antag: blocks the human S1P2 receptor; inhibition, % at 5 µM; O95136; AID 736; 97,000 tested, 0.21% active; cell-based S1P2 antagonist assay, inhibition at 5 uM; in the data active means inhibition above about 45%;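 further: CRE beta-lactamase reporter cells expressing human S1P2 stimulated with S1P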
Target sequence (O95136 whole entry, looked up): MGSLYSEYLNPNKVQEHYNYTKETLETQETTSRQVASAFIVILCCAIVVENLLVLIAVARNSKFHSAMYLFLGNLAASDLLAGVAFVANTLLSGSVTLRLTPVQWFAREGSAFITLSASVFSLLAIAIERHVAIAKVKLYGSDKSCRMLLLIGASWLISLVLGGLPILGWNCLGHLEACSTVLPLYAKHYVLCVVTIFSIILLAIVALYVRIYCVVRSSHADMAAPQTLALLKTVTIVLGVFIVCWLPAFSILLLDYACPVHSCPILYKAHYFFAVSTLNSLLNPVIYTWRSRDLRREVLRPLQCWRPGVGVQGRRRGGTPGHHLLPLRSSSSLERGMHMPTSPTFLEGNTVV
GALR2 ag: agonists of human galanin receptor 2 (GALR2); O43603; GALR2-expressing cells, agonist activation read-out; activation, % (no concentration beside the values); 140,000 tested, 0.48% active; in the data active means activation above about 5%, passing the limit was not always enough
S1P2 ag: agonists of human S1P2 receptor; activation, % at 4.5 µM; AID 729; S1P2-expressing cell line, agonist reporter read-out; O95136; 97,000 tested, 0.46% active; in the data active means activation above about 16%
GALR2 agon conf: GALR2 (human) agonism confirmed; GALR2-expressing cells, agonist activation; shares compounds with GALR2 ag; 460 tested, 10% active; activation, % at 5.6 µM; in the data active means activation above about 8.4%
BLA act counter: activates beta-lactamase reporter in GALR2 agonist counterscreen; shares compounds with GALR2 ag; CHO NFAT-bla reporter, beta-lactamase FRET activation; activation, % at 5.6 µM; 460 tested, 10% active; AID 865;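 active means activation above the screen-wide mean activation plus 3 SD, cut at about 8% in these data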
Numbers stand for hits; – = inactive; · = no result given; ! = not confirmed by another sample.

SMILES	GALR2 blocker	S1P2 antag	GALR2 ag	S1P2 ag	GALR2 agon conf	BLA act counter
C=CCN1C(=O)C(CC(=O)Nc2ccc(OC)cc2)N(Cc2ccco2)C1=S (configuration not stated)	–	–	16	–	–	–
CCCCN1C(=O)C(O)=C(C(C)=O)C1c1ccccc1 (configuration not stated)	–	–	172	–	–	–
CCCNC(=O)COC(=O)c1cc2c(=O)n3ccccc3nc2s1	–	·	–	·	·	·
CCS(=O)(=O)N1CCN(c2cccc(C)c2C)CC1	–	–	17	–	–	–
CCOC(=O)C1=C(Cc2ccc(C)cc2)C(=O)c2ccccc2C1=O	–	–	–	–	·	·
NC(=O)C1CCN(C(=O)Nc2ccccc2)CC1	–	–	–	–	·	·
C=CCn1c(N)c(C(=O)Nc2ccc(C)c(C)c2)c2nc3ccccc3nc21	–	–	–	–	·	·
CCOC(=O)C1CCCN(C/C(O)=C(\C#N)c2nc(-c3ccccc3)cs2)C1 (configuration not stated)	–	–	–	–	·	·
O=C1OCCN1C(=O)[C@H]1[C@H](c2ccc(Cl)cc2)C(c2cccc(Cl)c2)=NN1c1ccccc1	–	·	23.1	·	10.3	18.8
Cc1ccc2c(n1)CC(C)(C)CC2=O	–	–	–	–	·	·
CN(Cc1cc([N+](=O)[O-])c2cccnc2c1O)C1CCCCC1	–	·	23	·	–	–
c1ccc2[nH]c(-c3ccnc4ccccc34)nc2c1	–	–	12!	–	–	–
Cc1cccn2c(=O)c3cc(C#N)c(=O)n(-c4c(C)n(C)n(-c5ccccc5)c4=O)c3nc12	–	·	–	·	·	·
Cc1cc(C)n(-c2nc(NCC(C)O)c3c4c(sc3n2)COC(C)(C)C4)n1 (configuration not stated)	–	–	–	–	·	·
CCc1cc2c(CN3CCN(CCO)CC3)cc(=O)oc2cc1O	–	–	–	–	–	–
O=C(CSc1nnnn1C1CCCC1)NCc1ccccc1	–	–	–	–	·	·
CCC(C)Sc1nc2c(c(=O)[nH]c(=O)n2C)n1C (configuration not stated)	–	–	–	–	·	·
COc1cc([C@H]2c3[nH]c4ccccc4c3C[C@H]3C(=O)N4[C@@H](c5cc(OC)c(OC)c(OC)c5)c5[nH]c6ccccc6c5C[C@H]4C(=O)N23)cc(OC)c1OC	–	·	9.6	·	–	–
Cc1[nH]c2ccc(OCc3ccccc3)cc2c1CCN1C(=O)OC(C)(C)C1(C)O (configuration not stated)	–	–	–	–	·	·
N/C(=N\O)c1ccc(NC(=O)c2cccs2)cc1	–	·	25	·	–	–
N#C/C(=C\c1c(N2CCCCC2)nc2ccccn2c1=O)C(=O)NC1CCS(=O)(=O)C1 (configuration not stated)	–	·	13	·	–	–
C=CC[N+](C)(C)C/C(Cl)=C(\Cl)c1ccccc1	–	–	–	–	·	·
Cc1ccc(OCc2nnc(SCC(=O)Nc3nccs3)n2-c2ccccc2)cc1C	–	–	–	–	·	·
Cc1sc2c(c1C)c(=O)nc1n2Cc2ccccc2-1	–	–	–	–	·	·
CCCn1nc(NC(=O)c2cccs2)c2cc3cc(OC)ccc3nc21	–	–	–	–	–	–
SMILES	GALR2 blocker	S1P2 antag	GALR2 ag	S1P2 ag	GALR2 agon conf	BLA act counter
O=c1[nH]c2ccccc2nc1-c1cccs1	–	–	12	–	–	–
Nc1c(C(=O)c2ccc(Cl)cc2)sc2c1c(=O)[nH]c(=O)n2-c1ccccc1	–	·	22	·	–	–
CC1CCCCC1NC(=O)CSc1nnc(-c2ccccc2)n1N (configuration not stated)	–	·	–	·	·	·
CCOc1ccc(Nc2nc(Cc3nnc(SCC(=O)NCc4ccco4)n3CC)cs2)cc1	–	–	12.2	–	11.5	26.8
CC(/C=N/n1c(-c2ccc(Cl)cc2)n[nH]c1=S)=C\c1ccco1	–	·	–	·	·	·
COc1ccc(OC)c(Nc2nc(N)nc(CSc3nnc(N)s3)n2)c1	–	–	16.6	–	–	–
O=C(Cn1cccc1C(=O)c1ccccc1)NCc1ccccn1	–	–	–	–	·	·
O=C(CCSCCc1ccccn1)Nc1ccc(Cl)cn1	–	–	–	–	–	–
Cn1c(=O)c2cc(S(=O)(=O)NCCC(=O)NCC3CCCO3)ccc2n(C)c1=O (configuration not stated)	–	–	–	–	·	·
Cc1ccccc1-n1c(=O)cc(N2CCN(C(=O)c3ccco3)CC2)[nH]c1=O	–	–	–	–	·	·
CCN(CC)C(c1ccc(F)cc1)c1nnnn1C1CCCCC1 (configuration not stated)	–	–	9.8	–	–	–
COc1ccccc1CC(=O)N1CCN(c2cccc(C(F)(F)F)c2)CC1	–	–	–	–	·	·
Cc1ccc(SCc2cc(=O)[nH]c(/N=C(\N)Nc3ccc(C)c(C)c3)n2)cc1	–	–	–	–	·	·
Cc1cccc(C2=NN(c3ccc(Br)cc3)[C@@H](C(=O)N3CCOC3=O)[C@@H]2c2ccc(F)cc2)c1	–	·	9.8	·	–	–
COc1ccccc1-c1cc(C(=O)NCc2ccco2)no1	–	–	–	–	·	·
O=c1c2ccccc2[nH]c2ccccc12	–	·	5.6	·	·	·
COc1ccc2[nH]c3c(NCCN(C(C)C)C(C)C)ncnc3c2c1	–	–	–	–	·	·
NC(=O)c1sc2nc(-c3ccco3)ccc2c1N	–	–	–	–	·	·
Cc1ccc(OCc2nnc(SCC(=O)NCc3ccco3)n2C)cc1	–	–	–	–	·	·
O=C(NC(=S)Nc1ccc(NC(=O)c2cccs2)cc1)c1cc2ccccc2o1	–	·	11	·	–	–
Cc1ccc(NC(=S)N(Cc2ccco2)C2CCN(C(C)C)CC2)cc1	–	·	–	·	·	·
Cn1c(N)c(C(=O)COC(=O)CSc2ccc(Cl)cc2)c(=O)n(C)c1=O	–	·	–	·	·	·
Cc1ccc(-c2cc(-c3ccc(C)o3)nc(N)c2C#N)cc1	–	–	–	–	·	·
CCCN(CCC)c1nc(N)c(C#N)c(CC#N)c1C#N	–	–	–	16	·	·
CCCOc1cc(N(CC)CC)ccc1/C=C(/C#N)c1nc2ccc(C)cc2[nH]1	–	–	–	–	·	·
SMILES	GALR2 blocker	S1P2 antag	GALR2 ag	S1P2 ag	GALR2 agon conf	BLA act counter
NC(=O)c1cc2ccc(O)cc2oc1=Nc1ccccc1	–	·	–	·	·	·
O=C(O)/C(=C/c1ccco1)NC(=O)c1ccccc1	–	·	–	·	·	·
CC(C)(C)C(=O)Oc1ccc2cc(-c3ccc4ccccc4n3)c(=O)oc2c1	–	·	–	·	·	·
CCOc1ccc(OCC)c(NC(=O)CSc2nc3c(c(=O)n(C)c(=O)n3C)n2CC)c1	–	–	–	–	·	·
N=c1c(C(=O)NCc2ccc(F)cc2)cc2c(=O)n3ccccc3nc2n1Cc1cccnc1	–	–	–	21	·	·
Cc1nc(SCC(=O)N(C)Cc2ccco2)c2c(C)c(C)sc2n1	–	–	–	–	–	–
C#CCNc1cc(C)nc2ncnn12	–	–	12.6	–	–	–
